Test results published in PubChem BioAssay (NCI).
Compounds without any hit were thinned out: in the full panel of roughly 83,000, 20% have a hit.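 Growth was measured after 48 h exposure to one concentration of compound in 96-well plates. Values under 10 count as active.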 The source made the active and inactive calls.

System: SK-MEL-28 melanoma
Test: NCI-60 one-dose screen, 48 h (100 = growth as untreated, 0 = no growth, -100 = all killed)
Settings: 10 µM unless noted

**Q.** For `O=C(c1ccc(Br)cc1)C(Br)C(c1ccc(Cl)cc1)C(c1ccccc1)[N+](=O)[O-]` (stereo unspecified), which growth is on record?
**A.** 97.7% (inactive)

**Q.** Which growth does the source give for `CN1CCOCCN(C)Cc2ccc3ccc(cc3c2)CN(C)CCOCCN(C)Cc2ccc3ccc(cc3c2)C1` here?
**A.** 105% (inactive)

**Q.** Which growth does the source give for `COc1ccc(CN2C(=O)OC(C)(COC(C)=O)C2=O)cc1` (stereo unspecified) here?
**A.** 101% (inactive)

**Q.** For `CN(C)c1ccc(/C=N\NC(=O)c2ccc3nc(-c4ccc(Cl)cc4)[nH]c3c2)cc1`, which growth is on record?
**A.** 71.9% (inactive)

**Q.** With `COCCn1cc(-c2csc(-c3c[nH]c4ccc(F)cc34)n2)c2cccnc21` as the compound, how does the growth read?
**A.** 46.6% (inactive)

**Q.** `C/C(Cc1ccc(Cl)cc1)=C(\c1ccc(OCCN2CCCCCC2)cc1)c1ccc(OC(=O)c2ccccc2)cc1` was tested. Which growth did it give?
**A.** -1.89% (active)

System: SK-MEL-2 melanoma
Test: as above
Settings: 10 µM unless noted

**Q.** `COCCn1cc(-c2csc(-c3c[nH]c4ccccc34)n2)c2cccnc21` was tested. Which growth did it give?
**A.** 18.3% (inactive)

**Q.** How did the growth turn out when `CCN(CC)c1ccc(-c2cc(-c3cc(OC)c(OC)c(OC)c3)nc(N3CCC(O)CC3)c2C#N)cc1` was run?
**A.** -66.6% (active)

**Q.** `CN1C(=O)/C(=C/c2ccc(C(=O)Nc3ncc(Cc4cccc(C(F)(F)F)c4)s3)cc2)SC1=S` was tested. Which growth did it give?
**A.** 56.7% (inactive)

**Q.** For `Nc1ncnc2c1N=C(c1ccc(Cl)cc1)CC(c1cccc(Nc3ccnc4cc(Cl)ccc34)c1)N2` (stereo unspecified), which growth is on record?
**A.** 76.6% (inactive)

**Q.** `COCCn1cc(-c2nc(-c3cc4cccnc4n3C)cs2)c2ccccc21` was tested. Which growth did it give?
**A.** 18.7% (inactive)

**Q.** `COC(=O)[C@]1(C)CCC[C@]2(C)[C@H]3C[C@@H]4[C@H]5[C@@H]6CC/C(=N\OCC/C(N)=N/O)[C@H]5[C@@]3(CC[C@H]21)CC4(C(C)C)O6` was tested. Which growth did it give?
**A.** 85.8% (inactive)

**Q.** How did the growth turn out when `Cc1cccc(-c2nc(C(C)C)sc2-c2ccnc(NCCCNS(=O)(=O)c3ccc(Cl)cc3)c2)c1` was run?
**A.** 79% (inactive)

**Q.** Which growth does the source give for `O=C(/C=C/C12c3ccccc3C(c3ccccc31)C1C(=O)NC(=O)C12)c1ccc(Cl)cc1Cl` (stereo unspecified) here?
**A.** -2.62% (active)

**Q.** For `CC(C)(C)CC(C)(C)Nc1c(-c2c(O)c3ccccc3oc2=O)nc2sc3ccccc3n12`, which growth is on record?
**A.** 66.2% (inactive)

**Q.** Which growth does the source give for `CN(C)CCC(CCN(C)C)(C(=O)O)c1ccccc1` here?
**A.** 102% (inactive)

**Q.** How did the growth turn out when `Cn1c(=O)[nH]c(=O)c2nc3c(nc21)-c1ccccc1C3=O` was run?
**A.** 103% (inactive)

**Q.** `C=C(c1ccc(C(=O)O)c(F)c1)c1cc2c(cc1C)C(C)(C)CCC2(C)C` was tested. Which growth did it give?
**A.** 89.4% (inactive)

**Q.** How did the growth turn out when `C=C1C(=O)O[C@H]2[C@H]1CC/C(COC(=O)C(=O)c1c[nH]c3ccc(Cl)cc13)=C\CC[C@@]1(C)O[C@@H]21` was run?
**A.** -58.9% (active)

**Q.** How did the growth turn out when `N#Cc1c(-c2ccc(Br)cc2)nc2c(N=Nc3ccc(S(N)(=O)=O)cc3)c(N)nn2c1N` was run?
**A.** 43.4% (inactive)

**Q.** For `CCN(CC)CCN1C(=O)c2c(c3c4ccccc4[nH]c3c3ccc4ccccc4c23)C1=O`, which growth is on record?
**A.** 97.7% (inactive)

**Q.** How did the growth turn out when `O=C(/C=C/c1ccccc1)N(C1CCCCC1)C1CCCCC1` was run?
**A.** 82.9% (inactive)

**Q.** How did the growth turn out when `CC1(C)CC[C@]2(CO)CC[C@]3(C)[C@](O)([C@H](O)C[C@@H]4[C@@]5(C)CCCNC(C)(C)[C@@H]5CC[C@]43C)[C@@H]2C1` was run?
**A.** 106% (inactive)

**Q.** `Nc1nc(N(Cc2ccccc2)c2ccccc2)c2cn[nH]c2n1` was tested. Which growth did it give?
**A.** 111% (inactive)

**Q.** For `CN1CC(c2ccc(Br)cc2)C(C(=O)c2ccc(Br)cc2)C12C(=O)Nc1ccccc12` (stereo unspecified), which growth is on record?
**A.** 82.9% (inactive)

**Q.** Which growth does the source give for `Nc1nc(C(=O)N/N=C/c2ccc(F)cc2)nn1-c1ccc(S(N)(=O)=O)cc1` here?
**A.** 104% (inactive)

**Q.** With `COc1ccc(-c2nc(SCC(=O)Nc3nc4ccc(C)cc4s3)[nH]c(=O)c2C#N)cc1OC` as the compound, how does the growth read?
**A.** 115% (inactive)

**Q.** `CNC(=O)NCC1OC(n2cnc3c(NC(=O)Nc4ccccc4)ncnc32)C2OC(=O)CC12` (stereo unspecified) was tested. Which growth did it give?
**A.** 70% (inactive)

**Q.** For `COc1ccc(NC(=O)c2ccc(Nc3ncnc4c3cnn4-c3cccc(F)c3)cc2)cc1`, which growth is on record?
**A.** 104% (inactive)

**Q.** Which growth does the source give for `CC(C)NS(=O)(=O)/N=C1\NC(=O)NC1=C(Cl)Cl` here?
**A.** 95.6% (inactive)

**Q.** `Cc1ccc2cnc(N)c(C#Cc3cc(C(=O)Nc4ccc(CN5CCN(C)CC5)c(C(F)(F)F)c4)cnc3C)c2c1` was tested. Which growth did it give?
**A.** 6.23% (active)

**Q.** For `Cc1nn(-c2ccc([N+](=O)[O-])cc2)c2ncnc(N/N=C/c3ccccc3O)c12`, which growth is on record?
**A.** 31.6% (inactive)

**Q.** `CC(C)(C)OC(=O)CN1CCc2c(sc3ncnc(N4CCN(c5ccc(F)cc5)CC4)c23)C1` was tested. Which growth did it give?
**A.** 92.1% (inactive)

**Q.** For `COC(=O)[C@@]1(C)CC[C@]2(C)CC[C@]3(C)C4=CC=C5C(=CC(=O)C(O)=C5C)[C@]4(C)[C@@H](O)C[C@@]3(C)[C@@H]2C1`, which growth is on record?
**A.** 43.5% (inactive)

**Q.** With `Cc1cc(Cl)nc(N2CCN(CCNc3ccnc4cc(Cl)ccc34)CC2)n1` as the compound, how does the growth read?
**A.** 61.1% (inactive)

**Q.** For `Cc1ccc(C)c2c1sc1nc(N3CCOCC3)c(C#N)c(=O)n12`, which growth is on record?
**A.** 110% (inactive)

**Q.** How did the growth turn out when `COc1ccc2c(c1)CC[C@@H]1[C@@H]2CC[C@]2(C)c3c(cc(C#N)c4c3sc3ccccc34)C[C@@H]12` was run?
**A.** 109% (inactive)

**Q.** For `C=C1C(=O)O[C@H]2[C@H]1CC/C(COC(=O)NCc1ccc(Cn3c(=O)sn(-c4ccc(I)cc4)c3=O)cc1)=C\CC[C@@]1(C)O[C@@H]21`, which growth is on record?
**A.** 89.7% (inactive)

**Q.** `O=C(O)CC(C(=O)O)/C(=C\c1ccccc1)c1ccccc1` (stereo unspecified) was tested. Which growth did it give?
**A.** 109% (inactive)

**Q.** How did the growth turn out when `CCN(CC)CCOc1ccc(Nc2ncc3cc(-c4c(Cl)cccc4Cl)c(=O)n(CCOC)c3n2)cc1` was run?
**A.** 34.8% (inactive)

**Q.** `O=C(c1ccc(Br)cc1)C(Br)C(c1ccc(Cl)cc1)C(c1ccccc1)[N+](=O)[O-]` (stereo unspecified) was tested. Which growth did it give?
**A.** 110% (inactive)

**Q.** How did the growth turn out when `CN1CCOCCN(C)Cc2ccc3ccc(cc3c2)CN(C)CCOCCN(C)Cc2ccc3ccc(cc3c2)C1` was run?
**A.** 114% (inactive)

**Q.** How did the growth turn out when `COc1ccc(CN2C(=O)OC(C)(COC(C)=O)C2=O)cc1` (stereo unspecified) was run?
**A.** 111% (inactive)

**Q.** Which growth does the source give for `CN(C)c1ccc(/C=N\NC(=O)c2ccc3nc(-c4ccc(Cl)cc4)[nH]c3c2)cc1` here?
**A.** 83.3% (inactive)

**Q.** With `COCCn1cc(-c2csc(-c3c[nH]c4ccc(F)cc34)n2)c2cccnc21` as the compound, how does the growth read?
**A.** 25.3% (inactive)

**Q.** `C/C(Cc1ccc(Cl)cc1)=C(\c1ccc(OCCN2CCCCCC2)cc1)c1ccc(OC(=O)c2ccccc2)cc1` was tested. Which growth did it give?
**A.** 77.4% (inactive)
